# Experimental data as given in the supplement of paper PMC7411054.
# Values without a mark were called inactive.
# System: WPMY1-TUBA1B-RELA
# Assay: phenotypically active (imaging signature differs from DMSO and reproducible) at any of 0.3-9 uM (binary (1 = active, 0 = inactive)); higher = active
# Details: treatment time: 24 h
# Outline: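 Cells from fifteen gene-edited reporter lines (A549, HepG2 and WPMY1) were treated for 24 h at 0.3, 1, 3 or 9 µM and imaged live, four wells per condition. Features were normalised per well to solvent control wells. A condition deviated if ≥3 of 4 wells passed the 95th percentile of control Euclidean distances and was reproducible if its median replicate Pearson correlation beat the 95th percentile of non-replicates; phenotypic activity needed both.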
row,SMILES,phenotypically active
1,O=c1[nH]cnc2c1ncn2[C@H]1CC[C@@H](CO)O1 [Didanosine],0
2,CC(c1cc2ccccc2s1)N(O)C(N)=O (stereo not drawn) [zileuton],0
3,COc1ccc2[nH]c(S(=O)Cc3ncc(C)c(OC)c3C)nc2c1 (stereo not drawn) [omeprazole],0
